# From PubChem BioAssay
# The sample as a whole holds a higher share of hits than the screen did.
# LmPK inhibitor: blocks Leishmania mexicana pyruvate kinase activity; Q27686; Potency, µM (titrated, usually from 57.5 µM), without a hit: at the top dose activity change, negative = inhibition, usual class: inhibitors; AID 1721; hit rate 0.37% among 290,000; purified LmPK, Kinase-Glo ATP luminescence, 1 h; note: potency is the fitted concentration of half-maximal effect; % is set by controls: 0 for no effect and ±100 for the full control effect
#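 Screened at intermediate enzyme activity to detect both inhibitors and activators: LmPK at 0.1 nM, with a 0.5 nM enzyme column as activation reference. PEP 0.5 mM, ADP 0.1 mM; ATP detected by luminescence after 1 h.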
# Cycloheximide cs: counter-screen hit for Shiga toxin inhibitors, cycloheximide; hit rate 12% among 300,000; max response, %; cell reporter, cycloheximide protein synthesis inhibition counterscreen; in the data active = max response mostly above about 13%, no sharp cut-off; inactive = mostly below about 14%; note: read at 38.3 µM for the half of the compounds with a filed dose; 0% is about no effect
# Shiga inhibitor: inhibitors of Shiga toxin in Vero cells. AID 2315. Vero cells, Shiga toxin protein synthesis inhibition reporter. inhibition, % at 38.7 µM. hit rate 9.2% among 290,000; in the data active = inhibition mostly above about 28%, no sharp cut-off; inactive = mostly below about 43%; note: 0% is about no effect
# Giardia FBPA inh: blocks Giardia fructose-bisphosphate aldolase activity. A8B2U2. hit rate 0.71% among 290,000. Potency, µM (series often up to 59.6 µM), without a hit: at the top dose activity, negative = inhibition, actives largely listed as inhibitors. AID 2451. purified Giardia FBPA; note: potency is the fitted concentration of half-maximal effect; % is set by controls: 0 for no effect and ±100 for the full control effect; nearly all actives have a fitted effect of over 55% in size
# Target sequence (A8B2U2 whole entry, looked up): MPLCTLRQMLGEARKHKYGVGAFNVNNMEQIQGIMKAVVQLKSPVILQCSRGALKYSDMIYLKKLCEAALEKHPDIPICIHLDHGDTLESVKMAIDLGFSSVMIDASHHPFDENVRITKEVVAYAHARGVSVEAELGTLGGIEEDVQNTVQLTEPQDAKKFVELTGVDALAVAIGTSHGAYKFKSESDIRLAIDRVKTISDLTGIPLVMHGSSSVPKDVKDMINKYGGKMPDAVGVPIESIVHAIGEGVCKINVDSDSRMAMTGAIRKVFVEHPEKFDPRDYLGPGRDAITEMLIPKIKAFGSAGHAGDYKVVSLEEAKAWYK
#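 40 nM FBPA preincubated 10 min at RT with compound (up to 57.5 uM final), then substrate plus GAPDH/TPI/NAD/arsenate coupling and diaphorase/resazurin added. Fluorescence read after 20 min at RT, 525/598 nm.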
# TbPYK inhibitor: inhibitors of Trypanosoma brucei pyruvate kinase. hit rate 0.12% among 410,000. TbPYK enzyme, Kinase-Glo Plus ATP luminescence, 45 min. Potency, µM (series often up to 76.8 µM), without a hit: at the highest dose activity, negative = inhibition, actives largely listed as inhibitors. AID 624173. Q57TT1; note: potency is the fitted concentration of half-maximal effect; % is set by controls: 0 for no effect and ±100 for the full control effect; nearly all actives have a fitted effect of over 50% in size
#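 ADP (130 uM final) triggers the TbPYK reaction after compound addition; incubation is 45 min at room temperature. Kinase-Glo Plus is then added and luminescence imaged. Normalized data are fitted to concentration-effect curves.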
# Sm TGR block: blocks Schistosoma mansoni thioredoxin glutathione reductase | Q962Y6 | purified TGR, DTNB reduction, TNB absorbance 405 nm | Potency, µM (doses to about 114 µM), inactives show at the top dose activity change, negative = inhibition, most hits filed as inhibitors | hit rate 3% among 360,000 | AID 485364; note: potency is the fitted concentration of half-maximal effect; % is set by controls: 0 for no effect and ±100 for the full control effect; nearly all actives have a fitted effect of over 60% in size
#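 TGR 20 nM + NADPH 100 uM (dispensed conc.), cpd preinc 15 min RT; start with NADPH (500 uM addition) then DTNB (15 mM addition). Kinetic TNB absorbance, 405 nm filter. Four-parameter Hill fit across titration.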
# Numbers without * were called inactive; ? = inconclusive; · = no result given; [ ] = another dose, or the depositor's remark. Unless noted, calls come from the whole dose curve; as a rule, active = well fitted curve in the direction sought with a large enough effect; inconclusive = small, poorly fitted or top-dose-only effect, or another doubt; inactive = no such curve, though single readings can be large; an effect the other way counts as inactive or inconclusive.
SMILES,LmPK inhibitor,Cycloheximide cs,Shiga inhibitor,Giardia FBPA inh,TbPYK inhibitor,Sm TGR block
Cc1oc(-c2ccccc2F)nc1CS(=O)CC(=O)NCc1ccc(F)cc1 (configuration not stated),-2%,-1,4,-3%,6%,?
CCOC(=O)C1CCCN(C2CC(=O)N(c3ccccc3)C2=O)C1 (configuration not stated),-2%,4,-20,2%,-3%,?
Cc1cc(C)c(NC(=O)C(=O)NCCc2csc(-c3ccc(F)cc3)n2)c(C)c1,·,·,·,·,-7%,-3%
COC(=O)C1CCN(Cc2nnc(-c3ccccc3)o2)CC1,5%,24*,59*,4%,-6%,3%
Cc1cc(=O)c2cc(C(=O)c3ccccc3)ccc2[nH]1,2%,9.4*,38,-4%,3%,9%
O=C1c2ccccc2S(=O)(=O)N1CC1CC(c2ccccc2)=NO1 (configuration not stated),-1%,44*,89*,13%,-9%,-2%
Cc1ccc(C)c(C(=O)CN2Cc3ccccc3C2=O)c1,2%,22*,65*,0%,-2%,-8%
O=C1OCc2ccc(NC(=O)C3CC3)cc21,0%,3,16,2%,1%,-9%
CCCc1c(OCC(O)COc2ccc3c(=O)cc(C(=O)O)oc3c2CCC)ccc(C(C)=O)c1O (configuration not stated),·,-8,8,12%,·,·
CNC(=S)Nc1ccc(C23CC4CC(CC(C4)C2)C3)cc1,1%,1,10,4%,-6%,-5%
COc1ccc(C(=O)NCCc2nnc3ccc(SCC(=O)NCCc4ccc(OC)c(OC)c4)nn23)cc1,7%,1,2,1%,1%,-8%
Cn1cc(C=O)c2ccccc21,22%,5,-4,-9%,2%,19%
O=C(O)CCn1cc(C=C2C(=O)NC(=S)NC2=O)c(-c2cccc(Cl)c2)n1,7%,-1,-9,-8%,11µM*,32µM*
O=C(Nc1cccc(S(=O)(=O)NCc2ccco2)c1)c1cccc(Cl)c1,·,·,·,·,3%,·
COc1ccccc1NS(=O)(=O)c1cc(NC(=O)Cc2n[nH]c(=O)c3ccccc23)ccc1Cl,·,·,·,·,-3%,·
Cc1cccc(Cn2c(=O)n3nc(-c4ccccc4)nc3c3ccccc32)c1,·,·,·,·,0%,2%
COc1ccc2c(Sc3ccccc3)c(C(=O)NCc3cc(Br)ccc3OC)[nH]c2c1,·,·,·,·,0%,-13%
CNC(=O)Nc1ccc(C2SCCS2)cc1,0%,17*,27,-4%,2%,16%
O=C(NCc1ccccc1F)C1CCN(Cc2cc3ccccc3n2Cc2cccc(Cl)c2)CC1,·,·,·,·,-6%,13µM*
Cc1ccc(S(=O)(=O)NCC(=O)Nc2cccnc2)cc1C,·,·,·,·,-1%,·
CCOC(=O)COn1c(=O)c(-c2ccc(Br)cc2)[n+]([O-])c2ccccc21,4%,-1,-5,8%,0%,-15%
COc1ccc(C(=O)Nc2nnc(CC(=O)N/N=C/c3ccc(O)cc3O)s2)cc1,-2%,17*,43*,7%,·,-5%
CCOC(=O)C1(CC2CC2)CCN(C(=O)c2cc(OC)nc3ccccc23)CC1,5%,31*,88*,0%,4%,34%
O=[N+]([O-])c1ccccc1C=NNC(=S)NN=Cc1ccccc1[N+](=O)[O-],·,·,·,·,-3%,·
N/C(=N\OC(=O)COc1ccc(Cl)cc1Br)c1ccncc1,3%,64*,137*,8%,2%,?
SMILES,LmPK inhibitor,Cycloheximide cs,Shiga inhibitor,Giardia FBPA inh,TbPYK inhibitor,Sm TGR block
COc1ccc2[nH]c(=O)c(CN(Cc3ccco3)Cc3nnnn3Cc3ccccc3)cc2c1,-3%,4,4,-24%,-9%,35µM*
O=C(/C=C/c1cccs1)Nc1ccc(N2CCOCC2)c(S(=O)(=O)Nc2ccccc2Cl)c1,0%,21*,61*,0%,-9%,4%
O=C(CNC(=O)c1ccc(Cl)cc1)OCc1cc(=O)n2ccsc2n1,·,·,·,·,-5%,35µM*
Cc1ccc(NC(=O)Nc2nnc(N(C)C3CCCCC3)s2)c(Cl)c1,·,·,·,·,-1%,-7%
O=C1C2C3C=CC(O3)C2C(=O)N1N=Cc1cccc2ccccc12 (configuration not stated),·,·,·,·,7%,·
OC(COCc1cccs1)CN1CCCCCC1 (configuration not stated),11%,7,1,-2%,-13%,-31%
COCCNC(=O)C1CCC(CNS(=O)(=O)c2ccc3c(c2)CC(C)N3C(C)=O)CC1 (configuration not stated),·,·,·,·,4%,-11%
COc1ccccc1CNC(=O)Cn1cccc1C(=O)c1ccccc1C,-3%,43*,46*,·,-5%,16%
Cc1cc(C(=O)Nc2cccnc2)no1,-3%,0,11,-6%,-3%,1%
O=C(CNC(=O)c1ccccc1)OCc1nc2ccccc2s1,0%,42*,49*,1%,1%,-5%
O=C(Nc1ccc(Cl)cc1)Nc1ccc(N2CCOCC2)cc1,-3%,19*,30*,-1%,-6%,-31%
O=C(O)c1ccc2c(c1)C(=O)N(CCc1ccc(O)cc1)C2=O,·,5,-2,22%,·,7%
Cc1ccc(N=Cc2cc(Cc3ccccc3Cl)cc([N+](=O)[O-])c2O)c(O)c1,-5%,31*,55,?,-3%,11µM*
CCN1C(=O)/C(=C/C=C2\C=CN(CC)c3ccccc32)SC1=S,18µM*,11,-6,?,?,?
Cc1cc(NC(=O)c2ccccc2)nc(C)n1,-15%,13,14,-3%,4%,-8%
CCOc1cc(/C=N/NC(=O)c2ccc3c(c2)OCCO3)cc(Br)c1O,10%,12*,77*,-4%,-5%,?
CC(=O)NNc1cccc(Cl)n1,-3%,6,6,-1%,4%,?
CCOC(=O)C1(CC2CCCCO2)CCN(Cc2ccccc2-c2ccco2)CC1 (configuration not stated),-2%,1,13,-7%,0%,40µM*
CC(=O)OC(C(=O)NCc1ccco1)c1ccncc1 (configuration not stated),-1%,-6,4,-6%,9%,45µM*
CCOC(=O)c1csc(NC(=O)CCS(=O)(=O)c2ccc(Cl)cc2)n1,·,·,·,·,-4%,·
N#Cc1ccccc1N/C=C/C(=O)c1ccc(Cl)cc1,·,·,·,·,-6%,·
CCOC(=O)Cc1csc(NC(=O)COC(=O)/C=C/c2ccc(OC)cc2)n1,·,·,·,·,5%,·
O=C(COC(=O)/C=C/c1ccco1)NCc1ccc2c(c1)OCO2,2%,-2,29,1%,0%,35µM*
Cc1ccccc1C(=O)Nc1sc2c(c1C(=O)N1CCC(C)CC1)CCC(C)C2 (configuration not stated),·,·,·,·,2%,0%
